Sampled rows, rich in hits. Any-hit rate of the full collection: about 7.5%.
HCMV inh: qHTS Assay for inhibitors of the human cytomegalovirus (HCMV). HFF cells, HCMV-luciferase reporter, 72 h; active compounds read low. activity change, negative = inhibition, % at 57.5 µM. 410,000 tested, 4.5% active; in the data active means activity change below about -60%; inconclusive means no clear call, values can overlap the other calls; inactive means above about -39%
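Luciferase read-out from HCMV-luciferase-infected HFFs (MOI 1 PFU/cell) 72 h post infection at 37C; compounds added after 16 h cell attachment; activity normalized between buffer-only basal and Salinomycin (10uM) inhibitor controls.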
Vaccinia Venus: qHTS for Stage-Specific Inhibitors of Vaccinia Orthopoxvirus: Venus Reporter Primary qHTS; AID 720580, 2013; 330,000 tested, 0.46% active; Vaccinia virus Venus reporter expression, fluorescence; Potency, µM (highest dose often 36.5 µM), without a hit: at the highest dose activity change, negative = inhibition, actives largely listed as inhibitors; calls by dose curve; tested in A549 cells; further: potency means the concentration at half of the fitted maximal effect; nearly all actives have a fitted effect of over 30% in size
Vaccinia mCherry: qHTS for Stage-Specific Inhibitors of Vaccinia Orthopoxvirus: mCherry Reporter Primary qHTS; Vaccinia virus mCherry reporter infection, fluorescence; Potency, µM (series often up to 36.5 µM), for the others: top-dose activity change, negative = inhibition, actives largely listed as inhibitors; 310,000 tested, 0.63% active; calls by dose curve; tested in A549 cells; further: potency means the concentration at half of the fitted maximal effect; nearly all actives have a fitted effect of over 35% in size
FMDV inh: High Throughput Screening for Foot and Mouth Disease Virus Antivirals; Potency, µM (titrated, usually from 57.9 µM), without a hit: top-dose activity change, negative = inhibition, most hits filed as inhibitors; AID 1159524, 2015; FMDV antiviral cell-based qHTS; 410,000 tested, 1.2% active; calls by dose curve; tested in HEK293T cells; further: read-out not given here; potency means the concentration at half of the fitted maximal effect; nearly all actives have a fitted effect of over 45% in size
Giardia FBPA inh: qHTS Assay for Inhibitors of Fructose-1,6-bisphosphate Aldolase from Giardia Lamblia; A8B2U2; purified Giardia FBPA; AID 2451, 2010; Potency, µM (highest dose often 59.6 µM), without a hit: at the highest dose activity, negative = inhibition, usual class: inhibitors; 290,000 tested, 0.71% active; further: potency means the concentration at half of the fitted maximal effect; nearly all actives have a fitted effect of over 55% in size
Target sequence (A8B2U2 whole entry, looked up): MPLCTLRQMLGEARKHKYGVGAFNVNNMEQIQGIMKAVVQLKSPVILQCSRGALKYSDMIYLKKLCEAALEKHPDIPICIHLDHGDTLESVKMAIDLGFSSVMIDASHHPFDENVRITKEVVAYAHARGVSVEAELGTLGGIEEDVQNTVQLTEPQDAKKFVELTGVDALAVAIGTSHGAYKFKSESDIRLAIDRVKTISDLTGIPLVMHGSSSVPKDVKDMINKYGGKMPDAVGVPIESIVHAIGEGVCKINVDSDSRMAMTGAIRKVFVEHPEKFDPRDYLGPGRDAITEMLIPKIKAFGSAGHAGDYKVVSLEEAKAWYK
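40 nM FBPA preincubated 10 min at RT with compound (up to 57.5 uM final), then substrate plus GAPDH/TPI/NAD/arsenate coupling and diaphorase/resazurin added. Fluorescence read after 20 min at RT, 525/598 nm.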
HCV inh: qHTS Assay for Inhibitors of Hepatitis C Virus (HCV). Huh7.5.1 HCVcc-Cre infection, luciferase reporter, 44 h. Potency, µM (top dose mostly 41.8 µM), inactives show at the top dose activity change, negative = inhibition, usual class: inhibitors. 340,000 tested, 3.4% active. AID 651820, 2012; further: potency means the concentration at half of the fitted maximal effect
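Reporter virus HCVcc-Cre (~0.5 moi) infects cells exposed to compound; seeding density 1,000 cells/well with 4 h settling beforehand. Luminescence, 15 sec read, taken 44 h post-infection following a 15 min RT substrate incubation.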
* = called active by the depositor; i = inactive; ? = inconclusive; . = not tested or not shown; [ ] = dose if it differs, or a comment. Unless noted, the call rests on the fitted dose curve; in most records, active means well fitted curve in the direction sought with a large enough effect; inconclusive means small, poorly fitted or top-dose-only effect, or another doubt; inactive means no such curve, though single readings can be large; an effect the other way counts as inactive or inconclusive. On the % scale 0 is the no-effect control and ±100 the full control effect.

SMILES	HCMV inh	Vaccinia Venus	Vaccinia mCherry	FMDV inh	Giardia FBPA inh	HCV inh
O=C(Nc1ccc(CN2CCOCC2)cc1)c1cc2ccccc2o1	20.6	-20.3%	-9.7%	.	-9.5%	35.5µM*
Cc1nc(-c2ccccn2)nc(SCC(=O)N2CCOCC2)c1Cl	60.7	.	.	3.4%	-23.6%	13.0%
CCOC(=O)c1c(NC(C)=O)sc2c(OC)c(Br)ccc12	-24.4	-7.2%	-10.0%	.	0.5%	?
Cc1csc2ncnc(N3CCN(C(=O)Nc4ccc(OC(F)(F)F)cc4)CC3)c12	-63.6*	.	.	17.8µM*	-4.1%	7.94µM*
CCSc1ncc(Cl)c(C(=O)Nc2ccc(S(N)(=O)=O)cc2)n1	-85.3*	-21.1%	-14.9%	-19.4%	0.4%	11.1%
CN(C(=O)c1cccc(NC(=O)Cc2ccc(NC(=O)C3CCCN(S(=O)(=O)c4cccc([N+](=O)[O-])c4)C3)cc2)c1)C1CCCC1 (stereo not drawn)	-20.7	-19.5%	-17.7%	-25.5%	.	?
O=S(=O)(c1ccc(OCC2CO2)cc1)c1ccc(OCC2CO2)cc1 (stereo not drawn)	-68.4*	?	-20.5%	-6.1%	11.0%	-14.4%
CCOc1ccc(-c2nc(CSCC(=O)NC3CC3)c(C)o2)cc1	?	.	.	18.8%	.	-25.7%
O=[N+]([O-])c1cccc(/C=N/NC2=NS(=O)(=O)c3ccccc32)c1	-26.7	-4.0%	i	14.1%	-2.0%	-3.4%
O=C(N/N=C/c1ccccn1)c1cc(-c2ccc(Br)s2)[nH]n1	3.9	-29.1%	-28.5%	-25.7%	8.9%	14.1%
CC1CCCC(C)N1C(=C(Cl)Cl)C(=C1SCCS1)[N+](=O)[O-] (stereo not drawn)	-69.0*	-1.3%	-5.6%	59.2%	-7.4%	?
CCCCn1c(NC(=O)c2ccco2)c(C(=O)OCC)c2nc3ccccc3nc21	-69.0*	11.6%	-12.8%	.	5µM*	-15.1%
Cc1cc(N2CCCC2)c(F)cc1/C=C\[N+](=O)[O-]	-4.4	-15.0%	-22.0%	22.4µM*	9.2%	5.2%
CCOc1ccccc1CN1CCNC(=O)C1CC(=O)NCc1nccn1CC (stereo not drawn)	-67.4*	-6.1%	-12.8%	-15.8%	-24.5%	-14.4%
O=C(NCc1ccccc1)C1=C[C@@H](c2csc3ccccc23)C[C@@H](OCCCCO)O1	-97.1*	-19.1%	i	28.7%	-25.4%	-20.3%[8.37 µM]
COc1ccccc1OCCn1cc(/C=N/NC(N)=S)c2ccccc21	?	1.26µM*	?	?	2.1%	8.91µM*
CCOc1cc(C(=O)N/N=C/C(Br)=C/c2ccccc2)cc(OCC)c1OCC	-76.2*	?	?	-15.2%	-5.5%	?
O=c1c2ccccc2nc(/C=C/c2cccc3ccccc23)n1-c1ccccc1Cl	?	?	-24.8%	22.4µM*	.	.
CCCCNC(=O)C(c1ccc(OCC(=O)OC)c(C(=O)OC)c1)N(CCOC)C(=O)CCCCCN1C(=O)NC(c2ccc(-c3ccccc3)cc2)C(C(=O)OCc2ccccc2)=C1C (stereo not drawn)	-94.9*	.	.	.	2.4%	.
CCOC(=O)c1c(NC(C)=O)sc2c(O)c(CN3CCN(CC)CC3)ccc12	-8.6	-16.0%	-17.6%	.	-11.7%	-24.9%
COc1cc(O)c(C(C)=O)c(CC(=O)O)c1	16.6	-0.9%	8.3%	-13.9%	?	3.16µM*
CCOC(=O)c1c(C)[nH]c(C(=O)CSc2nnc(-c3cccs3)n2Cc2ccccc2)c1C	-19.1	.	.	-29.6%	-6.6%	?
Cc1ccc(CNCc2c(C(=O)O)n(Cc3ccc(C)cc3)c3cc(C)ccc23)cc1	-107.0*	?	11.2µM*	-16.0%	.	.
Cc1ccc(S(=O)(=O)CCSc2ccc(C(F)(F)F)cn2)cc1	27.3	.	.	-15.4%	4.5%	1.6%
CCc1cccc(NC(=O)Cn2c3[n+](c4ccc(C(F)(F)F)cc42)CCCCC3)c1	-64.0*	-4.6%	i	-15.3%	14.2%	?
SMILES	HCMV inh	Vaccinia Venus	Vaccinia mCherry	FMDV inh	Giardia FBPA inh	HCV inh
CCn1cc(C(=O)NCCCOC)c(=O)c2cc(S(=O)(=O)N3CCc4ccccc4C3)ccc21	-15.2	-8.7%	-24.3%	-18.0%	.	.
Cc1cc(C)nc(NS(=O)(=O)c2ccc(Br)cc2)n1	11.9	.	.	125.4%	-17.1%	-2.1%
COc1ccc(OC)c(C(=O)NC(CC(N)=O)c2ccc(NC(C)C)c([N+](=O)[O-])c2)c1 (stereo not drawn)	-14.8	-8.9%	i	-23.5%	5.1%	-12.5%
O=C(Nc1ccc(-n2cccc2)cc1)C1=COC2=NC(=O)N(Cc3ccccc3)CCN12	-87.1*	.	.	.	.	.
N#CCc1nn(-c2ccc(F)cc2)c(N)c1C#N	-60.8*	.	.	-3.3%	-0.8%	5.3%
COc1ccc(C(=O)NCC(=O)NCc2ccncc2)cc1	31.5	-11.1%	-16.4%	-8.0%	.	10.9%
O[C@@H]1CN(CC2CCCCC2)[C@@H](c2ccc(Cl)cc2)C[C@H]1n1cc(-c2ccc(F)cc2)nn1	31.0	2.3%	-4.8%	-7.3%	.	.
Cc1ccc(C(=O)N[C@H](C(=O)NC2CCCCCCC2)C(C)C)cc1	80.1	.	.	-9.2%	.	10.8%
CN(C)CCNC(=O)CC1(C)N=C(c2ccc(-c3ccccc3)cc2)N(C)O1 (stereo not drawn)	-9.7	.	.	.	.	.
Cc1cc(C(=O)Nc2cccc3ccccc23)n(-c2ccccc2)n1	89.1	-5.8%	-13.1%	-11.6%	-14.4%	-6.2%
COC(=O)Nc1ccc(S(=O)(=O)N2CCCc3cccc(O)c32)cc1	-23.8	?	?	-28.3%	-8.7%	11.2µM*
O=C(NCCc1ccc2c(c1)OCCO2)c1cccc(F)c1	-73.2*	-21.9%	-19.2%	11.4%	0.3%	?
CC(C)(C)NC(=O)CCN(/N=C/c1ccc([N+](=O)[O-])o1)C1=NS(=O)(=O)c2ccccc21	-94.7*	10µM*	?	?	-16.6%	?
COc1cc(C2C(C(=O)Nc3ccccc3C)=C(C)Nc3nc(SCc4cc(C)ccc4C)nn32)ccc1O (stereo not drawn)	-74.3*	?	?	-22.4%	.	.
Cc1cc(C)c(C2=CC(=O)C[C@H](c3ccc4c(c3)OCO4)C2)c(C)c1	-61.0*	-13.4%	?	0.0%	.	-13.1%
CN(CC(=O)Nc1ccccc1Cl)C(=O)c1cccc(S(=O)(=O)N2CCN(c3ccc(F)cc3)CC2)c1	-80.0*	.	.	-16.1%	.	5.62µM*
CC(=O)C1=C(C)OC(N)=C(C#N)C1c1ccco1 (stereo not drawn)	0.5	4.2%	3.2%	-3.9%	?	11.4%
O=C(c1ccco1)c1cn(CC(=O)N2CCCc3ccccc32)c2ccccc12	33.3	-7.8%	.	?	-1.2%	11.2µM*
CC(C)c1c(C(=O)N2CCN(CCO)CC2)cnn1-c1nccc(-c2cccs2)n1	.	-6.6%	-14.2%	-4.8%	.	.
CCCNC(=O)C1(C)CCCN(Cc2cc(-c3ccccc3)nn2C)C1 (stereo not drawn)	23.0	-0.8%	7.1%	-25.3%	.	.
